# According to PubChem BioAssay (NCI):
# This is part of a sample that, as a whole, favours compounds with a hit. Of some 83,000 tested, about 20% had one in any assay.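 Treatment: one concentration, 48 hours, 96-well format. Scoring: percent growth, with anything below 10 considered active.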 A number with no mark means an inactive call. The source made the active and inactive calls.
# How the values were obtained:
# Experiment in all cases: NCI-60 one-dose screen, 48 h (100 = growth as untreated, 0 = no growth, -100 = all killed)
# Conditions in all cases: 10 µM unless noted
# HCT-15 colon = test system: HCT-15 colon
# HT29 colon = test system: HT29 colon
# SNB-75 CNS = test system: SNB-75 CNS
# SNB-19 CNS = test system: SNB-19 CNS
# U251 CNS = test system: U251 CNS
# PC-3 prostate = test system: PC-3 prostate
# UACC-62 melanoma = test system: UACC-62 melanoma
# LOX IMVI melanoma = test system: LOX IMVI melanoma
# SK-MEL-28 melanoma = test system: SK-MEL-28 melanoma
# SK-MEL-2 melanoma = test system: SK-MEL-2 melanoma
# EKVX NSCLC = test system: EKVX NSCLC
# SN12C renal = test system: SN12C renal
# UO-31 renal = test system: UO-31 renal
# TK-10 renal = test system: TK-10 renal
# ACHN renal = test system: ACHN renal
# CAKI-1 renal = test system: CAKI-1 renal
# A498 renal = test system: A498 renal
# CCRF-CEM leukemia = test system: CCRF-CEM leukemia
# MOLT-4 leukemia = test system: MOLT-4 leukemia
Structure (SMILES),growth (HCT-15 colon),growth (HT29 colon),growth (SNB-75 CNS),growth (SNB-19 CNS),growth (U251 CNS),growth (PC-3 prostate),growth (UACC-62 melanoma),growth (LOX IMVI melanoma),growth (SK-MEL-28 melanoma),growth (SK-MEL-2 melanoma),growth (EKVX NSCLC),growth (SN12C renal),growth (UO-31 renal),growth (TK-10 renal),growth (ACHN renal),growth (CAKI-1 renal),growth (A498 renal),growth (CCRF-CEM leukemia),growth (MOLT-4 leukemia)
CSc1ccc(-c2n[nH]nc2-c2cc3ccccc3s2)cc1,28.7%,37.8%,44.5%,55.7%,32.6%,56.7%,47.5%,34.9%,59.5%,33%,73.2%,59.9%,52.3%,84.2%,64.7%,49.1%,46.8%,52.6%,10.1%
COc1ccc(-c2cc(=O)c3c(OC)c4ccoc4cc3o2)cc1,92.4%,82.1%,104%,82.4%,92.5%,86.1%,98.4%,95.1%,118%,131%,86.3%,93.8%,90.7%,108%,102%,103%,121%,109%,84.7%
CC(C)CC1C(=O)N2CCC[C@H]2C2(O)O[C@](NC(=O)C3C=C4c5cccc6[nH]c(Br)c(c56)C[C@H]4N(C)C3)(C(C)C)C(=O)N12 (some centres undefined),43.1%,53.2%,35.5%,69.9%,53.4%,20.4%,56.4%,62.5%,91.3%,77.4%,54.6%,40.3%,36.2%,54.6%,43.6%,61.1%,76.5%,58.3%,15.9%
COc1ccc(/C=C/c2nc3ccccc3nc2/C=C/c2ccc(OC)cc2)cc1,94.5%,95.1%,87.8%,108%,95.4%,80.3%,90%,102%,102%,101%,96.2%,101%,84.7%,95.8%,97.6%,86.4%,83.9%,98.2%,99.1%
CCC([N+](=O)[O-])S(=O)(=O)c1ccc(C)cc1 (centres undefined),105%,101%,85.1%,94.4%,100%,101%,101%,98.2%,112%,107%,110%,95.3%,82%,102%,104%,80%,103%,99%,117%
O=S(=O)(Nc1ccc(NS(=O)(=O)c2ccccc2)c(Cl)c1)c1ccccc1,110%,107%,84.9%,112%,105%,88.7%,88.8%,106%,107%,91.6%,106%,102%,88.7%,100%,105%,92.4%,113%,92%,79%
O=C(O)c1c(=O)cccc2ssc12,4.16% (active),-48.6% (active),26.9%,-74.4% (active),-91.9% (active),-19.3% (active),14.3%,1.04% (active),10.8%,11.6%,11%,14.3%,21.7%,4.78% (active),3.95% (active),68.5%,-76.8% (active),4.61% (active),-23.3% (active)
O=C1Nc2c(ccc(Cl)c2Cl)/C1=C\c1cc(C(F)(F)F)cc(C(F)(F)F)c1,-80.8% (active),-26.5% (active),13.7%,21.7%,-54.2% (active),0.08% (active),-3.92% (active),-90.1% (active),-21% (active),38.4%,26.9%,14.2%,16.6%,26%,8.13% (active),8.62% (active),-23.7% (active),30.8%,-14.2% (active)
Cc1cc(N2CCOCC2)nc(N[C@@H]2CCC[C@H](Nc3ccnc4cc(Cl)ccc34)C2)n1,-43.5% (active),-52.9% (active),-37.3% (active),34.8%,-57.3% (active),9.75% (active),-79.7% (active),-77.3% (active),-74.3% (active),-71.5% (active),49.9%,22.7%,-84.5% (active),-68.7% (active),-61.7% (active),–,35.1%,-10.4% (active),2.9% (active)
Oc1cccc2ccc(N/N=C/c3cc(CN4CCOCC4)c(O)c4ncccc34)nc12,26.2%,17.6%,35.9%,23.9%,5.22% (active),28.5%,2.18% (active),-71.1% (active),24%,25%,23.4%,20.2%,-4.14% (active),23%,-29.3% (active),11.5%,21.3%,–,9.34% (active)
COc1ccc(/C=C2\Oc3cc(OCCCCN4CCCC4)ccc3C2=O)cc1,9.45% (active),6.71% (active),98.1%,83.7%,62.6%,75.6%,90.5%,-84.7% (active),107%,98.9%,91.5%,90.3%,68%,98.1%,95.5%,95%,–,13.8%,42.7%
Nc1n[nH]c2ccc([C@@H]3Nc4ccc5[nH]ncc5c4[C@H]4C5C=CC(C5)[C@@H]34)cc12 (some centres undefined),10.8%,11.5%,-9.96% (active),27%,18%,13.8%,37.5%,9.79% (active),54.6%,46.9%,37.7%,34.2%,44.5%,67.5%,24.4%,35.3%,–,–,15.1%
c1ccc(CCNc2ncnc3[nH]ncc23)cc1,105%,94%,92.6%,105%,94.1%,67%,86.4%,89.1%,114%,127%,58.3%,92.7%,62.1%,110%,89.2%,90.4%,104%,–,124%
CCNC(=O)Oc1ccc(/C(=C(\C)c2ccc(Cl)cc2)c2ccc(OCCN(CC)CC)cc2)cc1,1.8% (active),-23.2% (active),45.2%,59.2%,21.1%,31.4%,-68.3% (active),-59% (active),-62.3% (active),38.1%,60.1%,66.1%,25.8%,80.4%,71.3%,–,85.5%,16.4%,7.99% (active)
Nc1n[nH]c2ccc([C@@H]3Nc4cc5c(cc4[C@H]4C6CCC(C6)[C@@H]34)C(=O)NC5)cc12 (some centres undefined),15.2%,12%,2.29% (active),28.2%,18.1%,16.8%,38.9%,18.2%,59.2%,48.8%,48.9%,38.4%,54.9%,89.3%,34.4%,40.5%,–,10.5%,14.7%
C#CC(F)(F)[C@]1(O)CC[C@H]2[C@@H]3CCC4=CC(=O)CCC4=C3[C@@H](c3ccc(C4CC4)cc3)C[C@@]21C,59.3%,-63.9% (active),-15.9% (active),46.1%,-32.2% (active),-53.8% (active),26.7%,-84.6% (active),90.2%,59.5%,-67.4% (active),60.3%,-84.8% (active),99.8%,40.4%,-73.3% (active),-5.83% (active),-63% (active),-6.54% (active)
NNCCc1ccc(NC(=O)CCCc2ccc(/C=C/C(=O)NO)cc2)cc1,80.1%,66.4%,53%,58.5%,22.1%,53.9%,43%,44%,73.2%,52.4%,69.2%,55.8%,49.2%,76.5%,88.3%,93.6%,47%,–,12.1%
